GRP78 ERSR act: qHTS for Inducers of the Endoplasmic Reticulum Stress Response (ERSR) in Human Glioma: qHTS | U87-MG GRP78 promoter luciferase reporter, 16 h | Potency, µM, for inactives: top-dose activation, actives largely listed as activators | 0.02% of 420,000 active | AID 602332, 2012; further: series mostly up to about 76 µM; % of control where 0% means no effect; nearly all actives have a fitted effect of over 35% in size
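Stably transfected U87-MG human glioma cells carrying a GRP78-based luminescent sensor were seeded at 1000 cells/well, pin-dosed with compounds and incubated 16 h. Luciferase reagent was then added, and end-point luminescence was read after 10 min at room temperature.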
ALOX12 inh: Primary qHTS assay for inhibitors of human arachidonate 12S-lipoxygenase (ALOX12): Round 2; purified 12hLO, xylenol orange hydroperoxide absorbance; 1.1% of 580,000 active; Potency, µM (series often up to 108 µM), for inactives: top-dose activity change, negative = inhibition, actives largely listed as inhibitors; Polyunsaturated fatty acid lipoxygenase ALOX12 (Homo sapiens), P18054; further: on the % scale 0 is the no-effect control and ±100 the full control effect
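Purified human 12hLO at 150 nM in 25 mM Hepes, 0.01% Triton X-100, pH 7.0, preincubated 15 min at room temperature with compound. Reaction started with 40 uM arachidonic acid, 30 min at room temperature. Hydroperoxide measured by Fe-xylenol orange, 573/405 nm absorbance ratio.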
GLP1R inv ag: qHTS of GLP-1 Receptor Inverse Agonists (Inhibition Mode); HEK293 GLP-1R CRE-luciferase, luminescence, 24 h; GLP-1R form is constitutively active; Potency, µM (series often up to 38.3 µM), for inactives: at the top dose activity change, negative = inhibition, usual class: inhibitors; 1.6% of 410,000 active; further: on the % scale 0 is the no-effect control and ±100 the full control effect; nearly all actives have a fitted effect of over 55% in size
Target sequence (P43220 whole entry, looked up): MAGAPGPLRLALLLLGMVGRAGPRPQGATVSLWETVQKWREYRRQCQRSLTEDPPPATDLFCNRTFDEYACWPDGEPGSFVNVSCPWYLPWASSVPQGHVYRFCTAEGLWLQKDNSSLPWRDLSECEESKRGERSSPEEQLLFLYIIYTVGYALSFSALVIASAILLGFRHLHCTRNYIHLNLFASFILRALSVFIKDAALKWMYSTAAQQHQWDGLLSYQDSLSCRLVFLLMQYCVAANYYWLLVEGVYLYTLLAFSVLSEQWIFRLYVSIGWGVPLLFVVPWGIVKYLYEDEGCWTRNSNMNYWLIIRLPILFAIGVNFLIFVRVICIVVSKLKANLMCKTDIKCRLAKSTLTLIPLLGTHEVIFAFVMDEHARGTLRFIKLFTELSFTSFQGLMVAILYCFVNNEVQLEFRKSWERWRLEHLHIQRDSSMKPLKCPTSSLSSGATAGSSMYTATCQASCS
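qHTS in 1536-well format: reporter HEK293 cells expressing constitutive GLP-1R activity in DMEM + 10% Nu serum, 24 hr with compounds at 37 deg C, luminescence read after 12 min with detection reagent.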
GLP1R ag: qHTS of GLP-1 Receptor Agonists | Glucagon-like peptide 1 receptor (Homo sapiens), P43220 | HEK293 GLP-1R CRE-luciferase, luminescence, 4-6 h; cells express a hypersensitive GLP-1R form | Potency, µM (doses to about 45.6 µM), for the others: at the top dose activation, hits mostly activators | 0.007% of 380,000 active; further: % of control where 0% means no effect
PTHR1 ag: qHTS for PTHR1 Agonists: Primary Screen | Parathyroid hormone/parathyroid hormone-related peptide receptor (Homo sapiens), Q03431 | HEK293 GP2 PTHR1 cells, GloSensor cAMP luminescence, 1 h | Potency, µM (highest dose often 115 µM), inactives show top-dose activation, actives largely listed as activators | 0.075% of 410,000 active; further: nearly all actives have a fitted effect of over 55% in size
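HEK-293-derived GP2 cells expressing PTHR1 and a GloSensor cAMP reporter, 3,000/well, plated overnight, given luciferin plus IBMX (each 0.5 mM as added) for 1 h at 37 °C, then compound for 1 h at 37 °C. Luminescence was read after 15 min at room temperature.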
GLS inhibitor: qHTS for Inhibitors of Glutaminase (GLS); Glutaminase kidney isoform, mitochondrial (Homo sapiens), O94925; GLS enzymatic activity, qHTS titration; Potency, µM (top dose mostly 45.5 µM), for inactives: at the highest dose activity change, negative = inhibition, usual class: inhibitors; 0.21% of 410,000 active; AID 624170, 2012; further: on the % scale 0 is the no-effect control and ±100 the full control effect
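Assay buffer: 45 mM KH2PO4 pH 8.2, 0.02% Tween-20. hKGA acts on L-glutamine (1 mM solution added); product glutamate is reported by an oxidase/peroxidase Amplex Red coupling, with fluorescence taken at baseline and 30 min.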
* = called active by the depositor; i = inactive; ? = inconclusive; / = no result given; ! = not active in a repeat; [ ] = another dose, or the depositor's remark. This is a sample that favours compounds with a hit; in the whole collection about 2.3% have one here. The call rests on the fitted dose curve; in most records, active means well fitted curve in the direction sought with a large enough effect; inconclusive means small, poorly fitted or top-dose-only effect, or another doubt; inactive means no such curve, though single readings can be large; an effect the other way counts as inactive or inconclusive. Potency means the concentration at half of the fitted maximal effect.

SMILES | GRP78 ERSR act | ALOX12 inh | GLP1R inv ag | GLP1R ag | PTHR1 ag | GLS inhibitor
CCN1CCSc2ccc(C(=O)NCc3cccc(F)c3)cc21 | 1% | -16% | ? | 7% | -68% | 11%
Cc1ccc(NC(=S)Nc2cccc3ccccc23)cc1F | 1% | 40µM* | ? | 4% | i | ?
C=CCn1c(=O)/c(=C\c2ccccn2)s/c1=C(/C#N)C(=O)NCC1CCCO1 (configuration not stated) | 3% | 13% | 10% | 2% | i | -7%
COc1ccc(OCCCC(=O)Nc2cc(S(=O)(=O)N3CCCCC3)ccc2C)cc1 | -2% | 7% | 5.6µM* | -5% | -64% | 3%
CC(C)(C)c1cc(C(=O)NNc2cccc(Cl)c2)n(Cc2ccccc2)n1 | 0% | 20% | 1.3µM* | -1% | i | ?
Cc1ccc(-c2cc(N)n(Cc3ccc(Cl)cc3)n2)cc1 | 0% | 27% | 11µM* | 0% | -29% | 5%
COc1ccc(CCNC(=O)CCNC(=O)c2ccc(Br)cc2)cc1OC | 2% | -6% | 0% | 2% | i | 0%
Cc1ccc(Nc2nc(N/N=C\c3ccc4c(c3)OCO4)nc(N3CCOCC3)n2)cc1 | -8% | -1% | 4.5µM* | 9% | -10% | -8%
O=C(CC1C(=O)NCCN1C(=O)CN1CCN(c2ncccn2)CC1)Nc1ccc(F)cc1 (configuration not stated) | / | -1% | / | / | / | /
Cc1c(Cc2ccccc2)sc(NC(=O)Cc2ccccc2)c1C(N)=O | -6% | 16µM* | -22% | 0% | -8%[57.5 µM] | -5%
COc1cc(C2C3=C(CCCC3=O)OC3=C2C(=O)CCC3)ccc1OS(=O)(=O)c1ccc(C)cc1 | / | -18% | / | / | / | /
O=C(NCc1ccco1)C(c1cccs1)N(C(=O)C1COc2ccccc2O1)c1cccc(O)c1 (configuration not stated) | -8% | ? | 11µM* | -21% | -4%[57.5 µM] | -2%
Cc1ccc(CN(C)C(=O)Cc2c(C)nc3ccccc3c2C)o1 | / | -5% | / | / | / | /
Cc1cccc(C(=O)NNS(=O)(=O)c2ccccc2)c1O | 10% | -13% | -3% | 4% | -18% | 6.3µM*
CCOC(=O)Cn1c(-c2ccccc2)cc(SC)c(C#N)c1=O | -13% | 4% | 10µM* | 17% | 3% | 4%
CCOc1ccc(CCNC(=O)Nc2cccc(OC)c2)cc1OCC | -4% | / | 11µM* | -3% | 13% | -3%
N#CC(C#N)=C(N)/C(C#N)=C/c1cc(O)c(O)c(O)c1 | 0% | 5µM*! | 19% | -1% | i | 35%
CC(=O)OCC1(C)CN(c2ccccc2)NC1=O (configuration not stated) | -1% | 40µM* | ? | 4% | i | 2%
O=C(NCC(c1ccco1)N1CCCCC1)C(c1ccccc1)c1ccccc1 (configuration not stated) | -1% | -1% | 11µM* | 5% | -4% | -18%
Cc1ccc2nc(-c3ccc(O)cc3)c(Nc3ccc(Cl)cc3)n2c1 | -5% | ? | ? | / | -24% | 1%
CCOc1ccc(NC(=O)CN2CCCC2c2cccs2)cc1S(=O)(=O)N1CCCCC1 (configuration not stated) | -6% | -11% | ? | -1% | -24% | -8%
CCCCSc1ccc2nc(-c3ccc(C#N)cc3)cn2c1 | 0% | 20% | ? | 19% | -28%[57.5 µM] | 2%
CC(C)CC(=O)Nc1ccc2oc(-c3cccc(Cl)c3)nc2c1 | / | -14% | / | / | / | /
CCC(=O)c1ccc(OCC(O)CN(CCc2ccccc2)Cc2ccccc2)cc1 (configuration not stated) | -4% | ? | 8.9µM* | 5% | -16%[57.5 µM] | 0%
CCOC(=O)CCN(Cc1cc(C)ccc1C)CC1CC1 | / | -9% | / | / | / | /
SMILES | GRP78 ERSR act | ALOX12 inh | GLP1R inv ag | GLP1R ag | PTHR1 ag | GLS inhibitor
O=C(Nc1cccc(Cl)c1)C1CCCN(c2ncnc3c2nc2n3CCCCC2)C1 (configuration not stated) | -4% | ? | 46% | / | -90% | -3%
Cc1ccc(C(=O)CNc2cc(C)ccc2C)cc1 | -5% | 0% | -21% | 13% | -8% | 2%
COc1cc2c(cc1OC)C(C1C(=O)CC(C)(C)CC1=O)N(C(=O)CCl)CC2 (configuration not stated) | -2% | ? | 16% | 2% | -23% | 6%
Cc1nn(-c2cc(N3CCN(C(=O)c4ccc(F)cc4)CC3)ccc2[N+](=O)[O-])c(=O)c2ccccc12 | / | -40% | / | / | / | /
O=C(c1ccco1)N(CCC(c1ccccc1)c1ccco1)Cc1ccc(F)cc1 (configuration not stated) | -2% | ? | 0% | ? | ? | 0%
O=C(N/N=C/c1ccco1)C1CC1(c1ccccc1)c1ccccc1 (configuration not stated) | -5% | -11% | 10µM* | -19% | -41% | 20%
CCCN(Cc1ccccc1)C(=S)Nc1ccc(SC(F)F)cc1 | -6% | 0% | 10µM* | 10% | -21% | -5%
Cc1ccc(S(=O)(=O)NC(=O)c2ccc(-c3ccc(C)c4ccccc34)o2)cc1 | -3% | 35µM* | ? | -4% | -36% | 2%
Cc1ccc(C(=O)NC(=S)NCc2ccccc2)cc1 | 2% | 10µM* | -27% | 12% | -13% | 1%
CCc1ccc(NC(=O)CCS(=O)(=O)c2cc(-c3cc(C)no3)ccc2OC)cc1 | / | 7% | / | / | / | /
COC(=O)/C(C#N)=N\O | / | 0% | / | / | / | /
COc1ccc(OC(=O)c2cc(Cl)c(OC)c(Cl)c2)cc1 | / | -45% | / | / | / | /
COc1ccc(CCNc2ncnc3c2cnn3-c2cccc(Cl)c2)cc1 | -4% | 40µM* | 0% | / | i | -25%
CS(=O)(=O)NCCC(=O)O | / | 2% | / | / | / | /
COc1cc(/C=C2/C(=O)c3cccc([N+](=O)[O-])c3C2=O)c(Br)cc1O | 1% | 18µM* | 10µM* | -1% | -19% | ?
COc1ccc(Cl)cc1NC(=O)Cn1c2c(c(=O)n1-c1ccccc1)Cc1cccc(OC)c1O2 | / | -9% | / | / | / | /

High-throughput results as filed in PubChem BioAssay.
